Laboratory results: PubChem BioAssay (Tox21)
“And” between values parts separate entries of the source, which are not always exact repeats. Identical values can stand only once. Inconclusive results are not listed. Where a call stands in place of a potency, no number is given. The source made the active and inactive calls. Calls come from the whole dose curve; as a rule, active = well fitted cell-killing curve with a large enough effect in the repeat runs; inconclusive = weak or mixed curves, or effect the other way; inactive = flat fitted curve, though single readings scatter.
Potency is the fitted concentration of half-maximal effect.

Assay: qHTS RealTime-Glo MT Cell Viability Assay in HEK293 cells - 32 hour (AID 1224868); note: nearly all actives have a fitted effect of over 50% in size
Settings: RealTime-Glo luminescence; series mostly up to 76.8 µM
How it was run: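 HEK293 cells seeded with NanoLuc/prosubstrate reagent, rested 5 h at 37 C, then dosed and kept at 37 C up to 40 h. Nonlytic real-time luminescence from viable cells read at 0, 8, 16, 24, 32 and 40 h.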
For `O=C(O)CNC(=O)c1ccc([N+](=O)[O-])cc1`, the Potency was “inactive”. In the case of `CC(=O)Nc1ccc(S(N)(=O)=O)cc1`, the Potency is reported as “inactive”. In the case of `CCCCCCCCS(=O)(=O)Cl`, the Potency is reported as “inactive”. In the case of `C=C[Si](OC(=C)C)(OC(=C)C)OC(=C)C`, the Potency is reported as “inactive”. With `O=C1NC(=O)[C@@]2(CCOc3ccc(F)cc32)N1` the Potency was “inactive”. In the case of `CC/C=C\CC/C=C/CO`, the Potency is reported as “inactive”. For `O=c1cc(CO)occ1O`, the Potency was “inactive”. With `CC(=O)CC(C)C` the Potency was “inactive”. For `CCN(CC)CCNC(=O)c1cc(S(C)(=O)=O)ccc1OC`, the Potency was “inactive”. In the case of `O=c1cc(-c2ccccc2)oc2ccccc12`, the Potency is reported as 15.5 µM (active) and 6.88 µM (active). For `NC(=O)c1cn(Cc2c(F)cccc2F)nn1`, the Potency was “inactive”. For `O=C1CCCCCCCCCCCN1`, the Potency was “inactive”. For `Cc1cnc(NS(=O)(=O)c2ccc(N)cc2)nc1`, the Potency was “inactive”. For `CC(=O)N(CC(O)CO)c1c(I)c(C(=O)NCCO)c(I)c(C(=O)NCC(O)CO)c1I` (stereo not drawn), the Potency was “inactive”. For `C/C=C(\C)C#N`, the Potency was “inactive”. With `COC(=O)CCSCCC(=O)OC` the Potency was “inactive”. For `COc1ccccc1OCC(O)CN1CCN(CC(=O)Nc2c(C)cccc2C)CC1` (stereo not drawn), the Potency was “inactive”. For `CN(C)CCCSc1ccccc1NC(=O)/C=C/c1ccccc1`, the Potency was “inactive”. In the case of `CC(=O)OCC(=O)[C@@]1(O)CC[C@H]2[C@@H]3CCC4=CC(=O)CC[C@]4(C)[C@H]3C(=O)C[C@@]21C`, the Potency is reported as “inactive”. For `CCC=O`, the Potency was “inactive”. For `Nc1ccccc1S(=O)(=O)O`, the Potency was “inactive”. For `CCN(CC)CCOCCOC(=O)C1(c2ccccc2)CCCC1`, the Potency was “inactive”. In the case of `CC/C=C\CCOC(C)=O`, the Potency is reported as “inactive”.
